# Assay outcomes from PubChem.
# RmlC RmlD mix = mixture blocks RmlC and RmlD coupled enzyme activity; RmlC/RmlD coupled enzyme inhibition, 384-well mixture HTS; inhibition, % at 5.5 µM; 0.39% of 110,000 active; in the data active means inhibition above about 30%, passing the limit was not always enough
# YopH PTP inh = blocks Yersinia enterocolitica YopH tyrosine phosphatase. fluorescence Ex485/Em525. inhibition, % (test concentration not listed). 0.16% of 140,000 active; in the data active means inhibition above about 50%
# RmlCD fluor art = shows fluorescent artifact in RmlC/RmlD assay, dose-response counter-screen | shares compounds with RmlC RmlD mix | RmlC/RmlD assay fluorescence artifact counter-screen | calls only | 96% of 360 active | AID 1696; call rule not given here;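 further: compound alone with no enzyme and no substrates present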
# * = called active by the depositor; i = inactive; . = no result given; + = active, no number. Most compounds without a hit are left out; they make up all but 0.41% or so of the library.
SMILES,RmlC RmlD mix,YopH PTP inh,RmlCD fluor art
O=C(O)c1ccccc1SCC(=O)N1CCCCC1,-3,-31,.
CCOC(=O)C1=C(CSc2nc(-c3ccccc3)ccc2C#N)OC(N)=C(C#N)C1c1cccnc1 (centres undefined),45*,9,+
CNC(=O)COC(=O)c1cc2c(C)nn(-c3ccc(F)cc3)c2s1,16,-33,.
N#Cc1c(N)nc2c(c1-c1ccncc1)CCCCC2,-14,-32,.
COC(=O)c1ccc2c(=O)n(CCCCCC(=O)O)c(=S)[nH]c2c1,.,-34,.
COc1ccc2cc3cc(C(=O)NCCN4CCN(c5ccccc5F)CC4)oc3nc2c1,.,-16,i
CC(C)CNC(=O)c1ccc(Cl)c(N)c1,.,-21,.
CCOc1cc(-c2c(C#N)c(N)nc3c2CCc2ccccc2-3)ccc1O,.,-23,.
O=C(Nc1ccc(-c2nc3cc(NC(=O)c4cccs4)ccc3o2)cc1)c1cccs1,93*,-28,+
CCCC(=O)NC(C)c1nc(-c2ccc(C)cc2)no1 (centres undefined),8,.,.
Cc1ccccc1Cn1nc(C)c(NC(=O)/C=C/c2cnn(C)c2)c1C,.,-24,.
COc1ccccc1-c1nnc(N(C)C(=O)C2CCCO2)s1 (centres undefined),37*,-23,+
CC1(c2cccc3ccccc23)NC(=O)N(CC(=O)NC2CCS(=O)(=O)C2)C1=O (centres undefined),.,-5,.
COc1ccc(C(=O)NCC2CCCO2)cc1 (centres undefined),.,-4,.
CC1=CC(c2ccc(Cl)cc2)n2nc(NS(=O)(=O)c3ccc(C)cc3)nc2N1 (centres undefined),22,-16,.
CN(C(=O)c1ccncc1)c1nnc(-c2ccncc2)s1,103*,-24,+
CC(C)(C)C(=O)[C@@H]1[C@@H]2C(=O)N(c3ccc4c(c3)OCCO4)C(=O)[C@@H]2C2c3ccccc3C=CN21 (some centres undefined),-13,5,.
CN1CCN(C(=S)Nc2cc([N+](=O)[O-])ccc2Cl)CC1,.,-30,.
O=C(NCC1CCCO1)c1cc(-c2ccco2)nc2ccccc12 (centres undefined),53*,-37,+
CCOC(=O)Nc1ccc2c(CN3C(=O)NC(CC)(CC)C3=O)cc(=O)oc2c1,38,-17,.
CC(C)(C)N1C(=O)Cc2c1nc(N)c1c(N)nc(N3CCCCC3CO)c(C#N)c21 (centres undefined),35*,-34,+
CCOc1ccc2oc(-c3ccccc3)c(C(=O)O)c2c1,26,20,.
CCc1ccc(-c2cc(C(F)(F)F)n3nc(C(=O)Nc4cnn(Cc5ccccc5C)c4)cc3n2)s1,+,-28,+
O=C(NCCN1C(=O)S/C(=C\c2ccc(OC(F)F)cc2)C1=O)c1cnccn1,.,-11,.
COC(=O)c1cc(C)nc(N)c1C#N,28,-3,.
Cc1ccc(-c2cn3cccnc3n2)cc1NC(=O)c1ccc(Br)o1,70*,-11,+
CCn1c(=O)c(C(=O)CN2CCN(S(=O)(=O)c3cc(C)ccc3C)CC2)c(N)n(Cc2ccccc2)c1=O,.,-7,.
COc1ccc(NCc2ccc([N+](=O)[O-])s2)cc1,.,48,.
